# Only some compounds are listed: those with a hit (about 1.8% of all), similar ones and a draw of the others.
# Six1-Eya2 blk: qHTS Assay for Inhibitors of the Six1/Eya2 Interaction. Homeobox protein SIX1 (Homo sapiens) + Protein phosphatase EYA2 (Homo sapiens), …. AlphaScreen GST-Six1/His-Eya2 binding, biochemical; stronger effect = lower value. activity change, % (concentration not given with the values). actives 0.56% (n = 360,000). AID 651725, 2012
#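 GST-Six1 + His-Eya2 (5X stock: 250/500 nM); Tris pH 8.0, 300 mM NaCl, 0.05% BSA, 0.02% Tween 20; GSH donor/Ni acceptor beads; 1 h 37 °C dark; AlphaScreen readout.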
# PI4K2A block: qHTS for small molecular inhibitors of PI4K2A; Phosphatidylinositol 4-kinase type 2-alpha (Homo sapiens), Q9BTU6; purified PI4K2A, ADP-Glo luminescence, 1 h; stronger effect = lower value; activity change, negative = inhibition, % at 76.9 µM; actives 0.13% (n = 420,000); in the data active means activity change below about -50%; inconclusive means mostly about -30% to -49%
# Target sequence (Q9BTU6 whole entry, looked up): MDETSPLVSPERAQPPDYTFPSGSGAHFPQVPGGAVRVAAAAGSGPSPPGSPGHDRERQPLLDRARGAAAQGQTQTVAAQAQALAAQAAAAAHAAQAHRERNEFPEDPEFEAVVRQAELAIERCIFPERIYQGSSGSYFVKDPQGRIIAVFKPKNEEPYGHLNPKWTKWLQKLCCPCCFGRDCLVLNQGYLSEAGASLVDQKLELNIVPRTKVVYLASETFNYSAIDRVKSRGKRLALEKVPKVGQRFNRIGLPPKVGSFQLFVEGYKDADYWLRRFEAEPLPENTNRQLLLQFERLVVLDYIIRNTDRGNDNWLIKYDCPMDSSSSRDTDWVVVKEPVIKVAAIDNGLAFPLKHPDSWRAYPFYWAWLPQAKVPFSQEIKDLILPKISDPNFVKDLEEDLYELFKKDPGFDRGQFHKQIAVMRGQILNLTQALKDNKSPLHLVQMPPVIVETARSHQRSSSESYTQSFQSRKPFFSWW
#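 ADP-Glo luminescence measured ADP generated by PI4K2A enzyme (4 ug/mL before mixing) with 1.2 mM PI substrate (pre-mix) and 300 microM ATP (pre-mix). Tris pH7.5 buffer with MgCl2, Triton X-100; 1 h reaction at ambient temperature.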
# PI5P4K alpha inh: qHTS for Inhibitors of phosphatidylinositol 5-phosphate 4-kinase (PI5P4K); actives 1.2% (n = 330,000); Phosphatidylinositol 5-phosphate 4-kinase type-2 alpha (Homo sapiens), P48426; max response, %; AID 652105, 2013; PI5P4Kalpha enzyme, ADP-Glo luminescence, 60 min; stronger effect = lower value; active means max response of -50% or lower; inconclusive means between -30% and -50%; inactive means -30% or higher; further: value at the top dose of about 77 µM
#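 Quantitative HTS of the MLSMR library against PI5P4Kalpha with substrate. ATP added last at 5 microM final; room temperature, 60 minutes. Remaining ATP depleted, ADP converted and read as luminescence.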
# CtBP-E1A inh: qHTS Assay for Inhibitors of the CtBP/E1A Interaction. AID 651724, 2012. AlphaScreen GST-E1A/His-CtBP binding, 1536-well; stronger effect = lower value. actives 0.49% (n = 340,000). activity change, % (concentration not given with the values)
#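 GST-E1A and His-tagged CtBP (125 nM each as 5X stock) were preincubated with pin-transferred compound for 2 h at 37 °C in the dark, then glutathione donor and nickel acceptor beads were added for 1 h before AlphaScreen reading.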
# Akt phos inh: HTS Assay for Inhibitors of Akt Phophorylation: Primary Screen; Neuro2A IGF-stimulated pAkt S473 HTRF, 20 min; stronger effect = lower value; activity change, % for hits at 50 µM; actives 0.32% (n = 360,000); AID 651550, 2012; in the data active means activity change below about -80%; inconclusive means mostly about -51% to -80%
#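 Neuro2A cells (4,500/well, DMEM with 0.5% FBS) were treated with compound at a single 50 µM final concentration, stimulated with 6 nM IGF for 20 min at 37 °C, and lysed. Phospho-Akt Ser473 was read by HTRF as 665/615 ratio ×10^4.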
# A number is an active result; . = inactive; ? = inconclusive; / = no result shown. Unless noted, no stated cut-off is given here; in the data, active means activity change below about -65%; inconclusive means mostly about -30% to -63%; inactive means weaker than that.
SMILES,Six1-Eya2 blk,PI4K2A block,PI5P4K alpha inh,CtBP-E1A inh,Akt phos inh
O=C(Oc1csc(=S)n1C(=O)c1ccccc1)c1ccccc1,.,.,-75.2,.,.
COc1ccc2nc(-n3c(O)c(C4=c5ccccc5=NC4=O)[nH]c3=S)sc2c1,?,.,-67,.,.
O=C1c2ccccc2C(=Cc2cccnc2)c2ccccc21,?,.,-54,.,.
COc1ccc(C2=C(C)C(=NCc3ccc(OC(C)C)cc3)NS2(=O)=O)cc1,/,.,/,/,/
CCn1c(O)c(C=Nc2ccccc2)sc1=S,.,.,.,.,.
O=C(CSc1ccc(-c2ccccn2)nn1)NCc1ccc(Cl)cc1,?,.,.,-70,.
Cc1ccc(S(=O)(=O)Nc2cc(C(C(=O)OC(C)C)C(=O)C(F)(F)F)c(O)c3ccccc23)c(C)c1 (configuration not stated),-77.4,.,.,.,.
Cc1ccc(/C=C(\C#N)C(=O)Nc2ccc(Br)cc2)o1,/,.,/,/,/
COc1ccc(/C=N/NC(=O)CCN2CCN(c3ccccc3)CC2)c(OC)c1OC,.,.,.,.,.
CCCSc1ncc(Cl)c(C(=O)Nc2ccc(S(=O)(=O)N3CCC(C)CC3)cc2)n1,/,.,/,/,/
O=c1cc([O-])[n+]2c3n1CCCN3CCC2,.,.,.,.,.
CC(NC(=S)NC(=O)c1ccccc1Br)c1ccccc1 (configuration not stated),.,.,-56.4,.,.
N#Cc1ccc(N2CCCC2C(=O)O)c([N+](=O)[O-])c1 (configuration not stated),.,.,.,.,-118%
O=C(NNC(=O)c1ccccc1[N+](=O)[O-])c1ccccn1,-77.2,.,.,.,.
CCOC(=O)c1sc(N2C(=O)C(O)=C(C(=O)c3ccco3)C2c2ccc(C)o2)nc1C (configuration not stated),.,.,.,.,.
CC(C)(C)c1cc(CCC(=O)NN)cc(C(C)(C)C)c1O,.,.,.,.,.
Cc1ccc2[nH]c(O)c(N=NC(=O)c3ccc(NS(=O)(=O)c4cccs4)cc3)c2c1,.,.,-56,.,.
COc1ccccc1/C=N/NC(=O)CC(=O)NCc1cccnc1,.,.,.,.,.
c1ccc(-c2nc(N3CCCCCC3)c3ccccc3n2)nc1,-75,.,.,-73,.
COc1ccc(C(=O)N/N=C/c2cccc3cccnc23)cc1,-90.2,.,.,-92.5,/
Cc1ccc(Nc2nnc(SCC(=O)NCC3CCCO3)s2)cc1C (configuration not stated),-68,.,.,-77,.
O=C(NCCCN1CCOCC1)c1ccc2c(=O)n(CCc3ccccc3)c(=O)[nH]c2c1,.,.,/,.,.
Cn1c(-c2ccc(Br)o2)nc2ccccc21,.,-56,.,.,.
CNC(=O)c1cc2cc(Br)ccc2s1,.,.,.,.,.
Cc1ccccc1C(=O)N/N=C/c1ccc([N+](=O)[O-])s1,.,.,/,.,.
SMILES,Six1-Eya2 blk,PI4K2A block,PI5P4K alpha inh,CtBP-E1A inh,Akt phos inh
COc1ccc(OC)c(NC(=O)CSc2nn3c(=O)c(C)nnc3s2)c1,?,.,.,-88,.
O=C(O)C1Cc2ccccc2CN1C(=O)CCl (configuration not stated),.,.,.,.,.
O=C(CSc1nc2ccccc2n1CCc1ccccc1)N1CCOCC1,.,.,.,.,.
N#Cc1cn(CCOc2ccc(F)cc2)c2ccccc12,.,.,.,.,-117%
O=C(Cc1cccs1)N=Nc1c(O)[nH]c2ccc(Br)cc12,.,.,?,.,.
CC(C)C(=O)NC(=S)/C=C1/N(C)c2ccccc2C1(C)C,?,.,.,.,.
Cc1ccc(CN2CCN(/N=C/c3ccc(C(=O)O)cc3)CC2)cc1,.,.,.,.,.
CCc1cccc2c(C(=O)COC(=O)c3cccc(S(=O)(=O)N(C)C4CCCCC4)c3)c[nH]c12,.,.,-68,.,.
CCCc1c(C(=O)N/N=C/C(C)=C/c2ccccc2)nnn1-c1nonc1N,.,.,.,.,.
COc1cccc(/C=N/Nc2nc3ccccc3n3cnnc23)c1,?,.,.,?,.
Cc1ccc(C(=O)O)cc1-c1ccc(/C=C2\SC(=O)N(CC(=O)Nc3ccccc3)C2=O)o1,.,.,-56,.,.
CCSc1nnc(N2C(=O)c3ccc(C(=O)c4ccc(C(=O)O)cc4)cc3C2=O)s1,.,.,-85,.,.
Cc1nnc(Sc2cc(NCCO)c([N+](=O)[O-])c3nonc23)s1,?,.,.,.,.
Cc1ccc(S(=O)(=O)N(CC(=O)Nc2cccnc2)c2cc(Cl)ccc2C)cc1,/,.,/,/,/
O=C(c1ccccc1)c1cc(Cl)ccc1N1C(=O)C=CC1=O,.,.,-65.6,.,.
Cc1ccc(CNC(=O)C2c3ccccc3C(=O)N3CCc4ccccc4C23)o1 (configuration not stated),.,.,/,.,-100%
COc1ccc(Nc2nc(N3CCCC3)c3ccccc3n2)cc1,.,.,.,?,.
CCCC(=O)NC(c1cccc([N+](=O)[O-])c1)c1ccc2cccnc2c1O (configuration not stated),-91,.,.,?,.
O=C(CN1C(=O)NC2NC(=O)NC21)NN=C1CCCC1 (configuration not stated),.,.,.,.,.
CCOc1ccc(CCNC(=O)C2CCC(=O)N2CCc2ccccc2)cc1OCC (configuration not stated),.,.,/,.,-82.0%
Oc1c(Cl)cccc1C=Nc1cc(C(F)(F)F)ccc1N1CCCC1,.,.,.,.,/

# High-throughput results: PubChem BioAssay, National Center for Advancing Translational Sciences (NCATS)
